Bioassay records as filed in PubChem BioAssay.
HER2 expr 66K – lowers expression of human Her2 kinase. P04626. SKBR-3 HER2 protein level, AlphaScreen, 18-24 h; hits give low values. HER2 level % of control, % at 10 µM. 0.69% of 65,000 active. AID 645;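 active = HER2 level under 5% of the carrier-only control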;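 note: 100% = DMSO carrier and 0% = 500 nM PU-H71 HSP90 inhibitor; lower value means stronger loss of Her2 protein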
MT1-MMP txn act – activates MT1-MMP transcription; HT1080 MT1-MMP promoter luciferase reporter, luminescence, overnight; hits give high values; activation factor at 10 µM; 0.16% of 86,000 active; AID 750;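 active = activation factor of at least 2 for MT1-MMP transcription at 10 µM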
FXIIa mix inh – factor XIIa (human) inhibition, mixture screen; inhibition, % at 5 µM; P00748; purified FXIIa, fluorogenic substrate, pooled mixtures; 0.2% of 62,000 active; AID 684;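 note: 0% = enzyme without compound and 100% = no enzyme blank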
FXIa inh mix – inhibitors of human coagulation factor XIa, pooled mixtures; purified FXIa, fluorogenic substrate; 0.19% of 62,000 active; P03951; inhibition, % at 5 µM;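 note: each value is inhibition by a whole ten-compound pool holding the compound; 0% = enzyme with no mixture and 100% = wells lacking enzyme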
Target sequence (P03951 19-387 limits assumed): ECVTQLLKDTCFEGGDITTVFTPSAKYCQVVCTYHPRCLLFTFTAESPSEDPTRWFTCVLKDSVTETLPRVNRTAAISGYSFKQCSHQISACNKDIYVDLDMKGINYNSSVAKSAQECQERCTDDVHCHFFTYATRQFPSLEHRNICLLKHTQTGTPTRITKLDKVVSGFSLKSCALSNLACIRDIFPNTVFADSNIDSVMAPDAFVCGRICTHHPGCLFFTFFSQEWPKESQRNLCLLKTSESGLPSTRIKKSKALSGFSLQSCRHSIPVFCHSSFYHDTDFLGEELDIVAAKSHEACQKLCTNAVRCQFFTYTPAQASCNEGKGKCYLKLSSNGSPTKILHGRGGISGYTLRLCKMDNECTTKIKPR
Target sequence (P03951 388-625 limits assumed): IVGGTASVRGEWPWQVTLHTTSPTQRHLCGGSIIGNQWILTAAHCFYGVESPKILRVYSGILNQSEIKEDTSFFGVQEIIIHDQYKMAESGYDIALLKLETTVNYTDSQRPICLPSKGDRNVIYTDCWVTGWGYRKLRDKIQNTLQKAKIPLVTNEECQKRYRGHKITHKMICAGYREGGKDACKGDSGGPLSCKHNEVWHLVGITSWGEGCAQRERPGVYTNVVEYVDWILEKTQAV
* marks the source's active call; other numbers are inactive results; / = no result given. Only some compounds are listed: those with a hit (about 0.88% of all), similar ones and a draw of the others. Cut-off read from the data, not from the text of the source, unless noted: active = inhibition above about 20% (passing the limit was not always enough); inactive = the rest.

SMILES | HER2 expr 66K | MT1-MMP txn act | FXIIa mix inh | FXIa inh mix
CCc1ccc(-c2nc(CN3CCCC(C(=O)NCCc4ccc(OC)c(OC)c4)C3)c(C)o2)cc1 (configuration not stated) | -23* | 1.1 | 0 | 3
CCn1c(SCC(=O)N2CCOCC2)nnc1-c1cccs1 | 109 | 1.1 | -4 | 21*
Nc1c(Br)cc2oc(-c3ccccc3)nc2c1Br | 72 | 2* | / | /
COc1ccc(C(=O)N2CCN(c3nnnn3-c3ccccc3)CC2)cc1OC | 106 | 1.1 | -17 | -4
COc1ccc(C2C=C(c3ccccc3)Nc3nc(CCCO)nn32)cc1 (configuration not stated) | 132 | 1 | 9 | 41*
c1ccc(-c2cc3n(c2)CCc2ccccc2-3)cc1 | / | 2.6* | / | /
CCOc1ccc(C2/C(=C(\O)c3ccc(OC)c(OC)c3)C(=O)C(=O)N2c2cc(C)on2)cc1OC (configuration not stated) | 86 | 1 | 1 | 6
CC(C)COP(=O)(c1ccc(N(C)C)cc1)C(O)c1ccccn1 (configuration not stated) | 94 | 1.2 | 48* | 7
O=C(Nc1ccc(N2CCOCC2)c(Cl)c1)c1ccc(Br)o1 | 97 | 1.3 | 5 | 1
CCOC(=O)C1=C(C)N(CCCCCC(=O)O)C(=O)NC1c1ccccc1OS(=O)(=O)c1ccccc1[N+](=O)[O-] (configuration not stated) | / | 1.3 | / | /
Cc1ccc2c(c1)CCCN2C(=O)c1ccoc1C | -29* | 1.1 | -4 | 8
CCCCOCCCNC(=O)CN1C(=O)c2ccccc2C1=O | -21* | / | -5 | 5
O=S(=O)(C/C(=C/CO)S(=O)(=O)c1ccccc1)c1ccccc1 | -21* | 0.6 | 2 | 10
COC(=O)CSc1nc2nc(C)cc(C)n2n1 | 101 | 1.1 | 5 | 10
C[C@H](CO)NC(=O)[C@H]1C[C@@H]1[C@H](NP(=O)(c1ccccc1)c1ccccc1)c1ccccc1 | / | 1 | / | /
c1ccc(CC2CCN(C(c3cccs3)c3nnnn3C3CCCC3)CC2)cc1 (configuration not stated) | 95 | 1.1 | 6 | 4
O=C(CSc1nc2ccccc2s1)CSc1nc2ccccc2s1 | / | 1.1 | / | /
CCNC(=O)CN(CCc1ccccc1)S(C)(=O)=O | 111 | 1 | 7 | 5
O=C(CCSc1ccccc1)Nc1nccs1 | / | 1.1 | / | /
COc1cccc2cc(C(=O)NCc3ccccn3)c(=O)oc12 | / | 2.1* | / | /
COC(=O)[C@@]1(Cc2ccc(F)cc2)[C@H]2c3cc(C(=O)N(C)C)n(CC4CC4)c3C[C@H]2CN1C(=O)c1ccccc1 | / | 1.1 | / | /
CCOC(=O)Cn1cnc2sc3c(c2c1=O)CCC3 | 122 | 1.2 | 57* | 2
CCOC(=O)C(C)On1c(SC(C)C(=O)OCC)nc2ccccc2c1=O (configuration not stated) | 76 | 0.9 | 49* | 12
O=C1CC(Sc2nnnn2C2CCCCC2)C(=O)N1c1ccccc1 (configuration not stated) | -3.2* | 1.1 | / | /
COC(=O)c1ccc(C(NC(=O)OCc2ccccc2)/C(=C/[C@@H](C)C(=O)NCc2ccncc2)c2cccnc2)cc1 (some centres not stated) | / | 1.5 | / | /
SMILES | HER2 expr 66K | MT1-MMP txn act | FXIIa mix inh | FXIa inh mix
CCOCCCNC(=O)C(c1ccc(OC)cc1)N(Cc1ccc2c(c1)OCO2)C(=O)CNC(C)=O (configuration not stated) | -22* | 1 | 10 | 2
CN1/C(=C\C(=O)c2ccco2)C(C)(C)c2ccccc21 | 76 | 1 | 9 | 0
COc1cccc(C2NC(=O)NC(C)=C2C(=O)Nc2ccccc2C)c1 (configuration not stated) | 93 | 1.1 | 8 | 11
CC(C)NC(=O)CN(CCc1ccccc1)S(C)(=O)=O | 77 | 1.1 | 22* | 10
COc1ccc(S(=O)(=O)N2CCC(C(N)=O)CC2)cc1 | 98 | 1 | -12 | 31*
Cc1nnc(SCC(=O)c2c(N)n(C)c(=O)n(C)c2=O)n1Cc1ccccc1 | -33* | 1.1 | 5 | 7
COC(=O)c1ccc(C(NC(=O)OCc2ccccc2)/C(I)=C/[C@@H](C)C(=O)O)cc1 (some centres not stated) | / | 1 | / | /
COc1ccc(NC(=O)CSc2ncc(-c3ccc(F)cc3)n2Cc2ccco2)cc1 | / | 1.2 | / | /
O=C(Cc1cscn1)c1ccc(O)cc1O | -18* | 1 | / | /
CCOC(=O)c1cn2c3c(c(F)c(F)cc3c1=O)SC(N1CCOCC1)=N2 | / | 1.4 | / | /
CNC(=O)c1cc2cccc(OC)c2oc1=O | 117 | 1.1 | 8 | 5
O=C(CCCN1C(=O)CCC1=O)Nc1ccc2c(c1)OCO2 | 54 | 1.2 | 0 | 5
O=C(Oc1ccc2ccccc2c1)c1ccco1 | 98 | 1.1 | 4 | -42
O=c1c2c3c(sc2nc2sc(C4CC4)nn12)CCCC3 | 92 | 2* | 1 | -4
C=CCNc1nc(-c2ccc(OC)cc2OC)cs1 | 49 | 2* | 0 | 0
O=C(N/N=C/c1ccc(O)c(O)c1)c1ccc(CSc2cccc3cccnc23)cc1 | / | 1.4 | / | /
C=CCSc1nncn1/N=C/c1ccc(OC)cc1 | 117 | 2* | 8 | 3
CC(=O)c1cccc(NC(=O)NC2CCCCC2)c1 | 94 | 1.2 | 10 | 8
COC(=O)C1Cc2c([nH]c3ccccc23)CN1 (configuration not stated) | -19* | 1.1 | 12 | 4
CCSc1nc(-c2ccco2)ccc1C#N | 39 | 1 | 3 | 12
COC(=O)c1ccc(C(NC(=O)OCc2ccccc2)/C(F)=C/[C@@H](C)C(=O)NCc2cc(C)on2)cc1 (some centres not stated) | / | 1.1 | / | /
O=C1CC(SCCO)C(=O)N1c1ccccc1 (configuration not stated) | / | 1.1 | / | /
COC(=O)CS(=O)(=O)c1nnc([C@H](Cc2ccccc2)NC(=O)OC(C)(C)C)o1 | -17* | 0.8 | 14 | 4
CCSc1nnnn1-c1ccccc1 | / | 1 | / | /
COC(=O)[C@@]1(Cc2ccccc2)C=C[C@@H](C)N1C(=O)c1ccccc1 | / | 1 | / | /
COC(=O)CC1Oc2cc3oc4c5ccccc5oc(=O)c4c3cc2O1 (configuration not stated) | / | 1.1 | / | /
COC(=O)C1(CC(C)C)C=CC[N+]1(C)C (configuration not stated) | / | 1.1 | / | /
Cc1cc(O)ccc1Nc1nc(-c2sc(N)nc2C)cs1 | 86 | 1.2 | 8 | 5
